From PubChem BioAssay (Tox21)
Records with an inconclusive call do not appear. Entries that show only a call come without a potency. A number with no mark means an inactive call. Active and inactive are the calls of the source. Unless noted, calls come from the whole dose curve; as a rule, active = well fitted curve in the direction sought with a large enough effect in the repeat runs; inconclusive = weak or mixed curves; inactive = no such curve, though single readings can be large; an effect the other way counts as inactive or inconclusive.

How the values were obtained:
[1] = biological target: Retinoic acid receptor RXR-alpha (Homo sapiens) (UniProt P19793); assay: qHTS assay to identify small molecule agonists of the RXR signaling pathway (AID 1159527; calls by dose curve; note: nearly all actives have a fitted effect of over 35% in size)
Chain of Retinoic acid receptor RXR-alpha (Homo sapiens) (P19793 whole entry, looked up): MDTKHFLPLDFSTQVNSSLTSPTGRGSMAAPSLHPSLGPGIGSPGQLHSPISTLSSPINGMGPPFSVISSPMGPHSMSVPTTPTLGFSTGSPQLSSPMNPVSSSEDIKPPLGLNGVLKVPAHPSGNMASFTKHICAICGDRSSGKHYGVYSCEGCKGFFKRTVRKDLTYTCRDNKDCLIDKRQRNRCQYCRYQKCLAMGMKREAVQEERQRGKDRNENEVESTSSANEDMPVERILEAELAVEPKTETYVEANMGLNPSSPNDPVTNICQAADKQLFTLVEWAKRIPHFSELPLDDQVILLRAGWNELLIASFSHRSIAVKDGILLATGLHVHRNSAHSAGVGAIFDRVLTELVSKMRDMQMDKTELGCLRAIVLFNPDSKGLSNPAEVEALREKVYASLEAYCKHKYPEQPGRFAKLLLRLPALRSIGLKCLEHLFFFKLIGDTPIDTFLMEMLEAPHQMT
Summary of the method: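 GeneBLAzer RXR-alpha-UAS-bla HEK 293T cells in medium with 2% charcoal-stripped FBS, pre-incubated 5 hr at 37 C, then exposed to compounds 16 hr. Beta-lactamase reporter read by FRET substrate, 2 hr room temperature, 460/530 nm emission.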

[2] = qHTS assay to identify small molecule antagonists of the retinoid acid receptor (RAR) signaling pathway - cell viability counter screen (AID 1159551); note: nearly all actives have a fitted effect of over 35% in size
Summary of the method: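 C3RL4 RARE-luciferase line; cpds + retinol 1 uM final, 6 h, 37 C/5% CO2; CellTiter-Glo ATP luminescence, 30 min RT.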

[3] = qHTS assay to identify small molecule antagonists of the retinoic acid receptor (RAR) signaling pathway (AID 1159552; note: nearly all actives have a fitted effect of over 50% in size)
Summary of the method: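 RARE-luc C3RL4 cells; cpds + 1 uM (final) retinol, 6 hr, 37 C/5% CO2; luciferase reagent, 30 min RT, luminescence readout. Inhibitors of retinol-driven signal scored.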

[4] = qHTS assay to identify small molecule agonists of the retinoic acid receptor (RAR) signaling pathway (AID 1159553); note: potency is the fitted concentration of half-maximal effect
Summary of the method: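 RARE-luc C3RL4 cells; overnight attachment 37 C/5% CO2; compound (DMSO) 6 hr; luciferase reagent, 30 min RT; luminescence read-out.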

[5] = qHTS assay to identify small molecule antagonists of the estrogen related receptor (ERR) signaling pathway from Tox21 library - cell viability counter screen (AID 1224834); note: nearly all actives have a fitted effect of over 30% in size
Summary of the method: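 Multiplexed viability counter screen in ERR cells: 17.5 h compound exposure at 37 C, CellTiter-Fluor added, 30 min at 37 C/5% CO2, fluorescence read.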

[6] = biological target: Luciferin 4-monooxygenase (Photinus pyralis) (UniProt P08659); assay: qHTS assay to identify small molecule inhibitors of firefly luciferase (AID 1224835); note: nearly all actives have a fitted effect of over 25% in size; note: potency is the fitted concentration of half-maximal effect
Chain of Luciferin 4-monooxygenase (Photinus pyralis) (P08659 whole entry, looked up): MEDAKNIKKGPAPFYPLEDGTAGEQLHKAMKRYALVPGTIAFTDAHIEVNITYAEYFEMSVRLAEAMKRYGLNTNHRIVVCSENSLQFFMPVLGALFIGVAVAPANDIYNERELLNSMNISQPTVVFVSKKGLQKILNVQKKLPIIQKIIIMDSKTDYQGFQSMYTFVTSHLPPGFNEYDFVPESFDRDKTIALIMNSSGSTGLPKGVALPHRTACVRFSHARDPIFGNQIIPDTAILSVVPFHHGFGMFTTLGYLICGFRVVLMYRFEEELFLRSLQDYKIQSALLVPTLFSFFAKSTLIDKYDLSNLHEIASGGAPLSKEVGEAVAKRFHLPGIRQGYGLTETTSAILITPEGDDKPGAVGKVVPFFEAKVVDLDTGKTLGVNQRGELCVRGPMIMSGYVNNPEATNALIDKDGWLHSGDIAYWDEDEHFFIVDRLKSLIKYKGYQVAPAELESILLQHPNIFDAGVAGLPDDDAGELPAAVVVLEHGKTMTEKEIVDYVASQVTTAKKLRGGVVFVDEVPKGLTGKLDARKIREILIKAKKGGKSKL
Summary of the method: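 Inhibition of purified Photinus luciferase is measured by luminescence. Substrate levels (D-luciferin, ATP) sit at their KM values. Each compound is tested in a concentration series.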

[7] = qHTS assay to identify small molecule agonists of the constitutive androstane receptor (CAR) signaling pathway - cell viability counter screen (AID 1224836); note: series mostly up to about 92 µM; nearly all actives have a fitted effect of over 45% in size
Summary of the method: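 HepG2 cells stably carrying hCAR and a CYP2B6-2.2kb reporter were plated 4 h, then given compounds at 15 concentrations plus PK11195 (final 0.75 uM). After 23 h at 37 C, viability was read by CellTiter-Fluor fluorescence.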

[8] = qHTS assay to identify small molecule antagonists of the constitutive androstane receptor (CAR) signaling pathway - cell viability counter screen (AID 1224837); note: series mostly up to about 92 µM; nearly all actives have a fitted effect of over 45% in size
Summary of the method: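 Read-out: CellTiter-Fluor fluorescence after 23 hr at 37 C/5% CO2. Cells: HepG2 double-stable for hCAR and CYP2B6-2.2kb. Compounds tested at 15 concentrations in the presence of CITCO, final concentration 50 nM.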

[9] = qHTS assay to identify small molecule antagonists of the estrogen related receptor signaling pathway with the pleiotropic PPARgamma coactivator (PGC) from Tox21 10K library - cell viability counter screen (AID 1224840; active = well fitted cell-killing curve with a large enough effect in the repeat runs, not every such curve was filed as active; note: nearly all actives have a fitted effect of over 40% in size)
Summary of the method: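 Fluorescence read-out of CellTiter-Fluor viability reagent, added after cells had been exposed to compound in DMSO for 17.5 h at 37 C; 30 min development at 37 C/5% CO2. Cells: PGC/ERR line, 2,000/well.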

[10] = qHTS assay to identify small molecule agonists of the estrogen related receptor signaling pathway with the pleiotropic PPARgamma coactivator (PGC) from Tox21 10K library (AID 1224842); note: nearly all actives have a fitted effect of over 15% in size; note: potency is the fitted concentration of half-maximal effect
Summary of the method: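 Luminescence from One-Glo (30 min, room temperature) measured after PGC/ERR cells had 18 h at 37 C with pinned compound (23 nL in DMSO). Cells had been seeded at 2,000 per well and pre-incubated 6 h.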

[11] = qHTS assay to identify small molecule agonists of the RXR signaling pathway - cell viability counter screen (AID 1159529); note: series mostly up to about 77 µM; nearly all actives have a fitted effect of over 50% in size
Summary of the method: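 RXR-alpha-UAS-bla HEK 293T cells in medium with 2% charcoal-stripped FBS were preincubated 5 hr, then exposed to compounds for 16 hr at 37 C. Viability was read as CellTiter-Glo luminescence after 30 min at room temperature.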

[12] = biological target: Nuclear receptor subfamily 1 group I member 3 (Homo sapiens) (UniProt Q14994); assay: qHTS assay to identify small molecule antagonists of the constitutive androstane receptor (CAR) signaling pathway (AID 1224838); note: nearly all actives have a fitted effect of over 40% in size
Chain of Nuclear receptor subfamily 1 group I member 3 (Homo sapiens) (Q14994 whole entry, looked up): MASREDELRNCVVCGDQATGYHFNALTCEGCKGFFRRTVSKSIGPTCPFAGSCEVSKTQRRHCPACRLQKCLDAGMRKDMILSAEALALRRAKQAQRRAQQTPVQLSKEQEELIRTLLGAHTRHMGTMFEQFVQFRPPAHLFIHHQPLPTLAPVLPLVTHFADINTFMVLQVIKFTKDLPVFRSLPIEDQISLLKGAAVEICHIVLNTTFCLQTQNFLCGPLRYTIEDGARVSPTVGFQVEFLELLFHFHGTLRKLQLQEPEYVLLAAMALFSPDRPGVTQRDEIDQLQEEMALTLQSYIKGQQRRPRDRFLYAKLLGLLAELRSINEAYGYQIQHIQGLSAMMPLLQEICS
Summary of the method: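 Read-out: ONE-Glo luciferase luminescence after 30 min at room temperature. HepG2-CYP2B6-hCAR double-stable cells, compounds in 15-point titration plus 50 nM CITCO final, 24 h at 37 C/5% CO2.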

[13] = biological target: Nuclear receptor subfamily 1 group I member 3 (Homo sapiens) (UniProt Q14994); assay: qHTS assay to identify small molecule agonists of the constitutive androstane receptor (CAR) signaling pathway (AID 1224839);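 note: HepG2 cells stably carrying human CAR and a CYP2B6 luciferase reporter; series mostly up to about 92 µM; nearly all actives have a fitted effect of over 15% in size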
Summary of the method: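 HepG2 cells stably expressing hCAR and a CYP2B6-2.2kb luciferase reporter were treated with compounds at 15 concentrations plus 0.75 uM PK11195 (final) for 24 h at 37 C; luminescence was read after ONE-Glo addition.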

[14] = qHTS assay to identify small molecule antagonists of the estrogen related receptor signaling pathway with the pleiotropic PPARgamma coactivator (PGC) from Tox21 10K library (AID 1224841; call rule not given here; note: actives are mostly falling curves and most rising ones were filed inactive; nearly all actives have a fitted effect of over 50% in size; note: potency is the fitted concentration of half-maximal effect)
Summary of the method: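 Luminescence read-out (One-Glo luciferase reagent, 30 min at room temperature) from PGC/ERR cells exposed to DMSO-dissolved test compounds for 18 h at 37 C; cells, 2,000 per well, had been preincubated 6 h before compound transfer.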

SMILES | Potency [1] | outcome [2] | Potency [3] | Potency [4] | Potency [5] | Potency [6] | Potency [7] | Potency [8] | Potency [9] | Potency [10] | Potency [11] | Potency [12] | Potency [13] | Potency [14]
CN(C)CCOc1ccccc1Cc1ccccc1 | inactive | inactive | inactive | inactive | inactive | inactive | inactive | inactive | inactive | inactive | – | – | – | –
CCOC(=O)C1CC(=O)C(=C(O)C2CC2)C(=O)C1 (stereo not drawn) | – | inactive | inactive | inactive | inactive | inactive | inactive | inactive | inactive | inactive | inactive | inactive | inactive | inactive
O=C1CCCc2ccccc21 | – | inactive | inactive | inactive | inactive | inactive | inactive | inactive | inactive | inactive | inactive | inactive | inactive | inactive
CC(C)=CCC[C@](C)(O)[C@@H]1CC=C(C)CC1 | inactive | – | inactive | inactive | inactive | inactive | inactive | inactive | inactive | – | – | inactive | inactive | –
CC(C)C[C@H](NC(=O)OCC1c2ccccc2-c2ccccc21)C(=O)O | – | inactive | inactive | 1.72 µM (active) | inactive | 3.56 µM (active) | – | – | inactive | 15.4 µM (active) | inactive | – | – | inactive
ClC(Cl)Cl | – | inactive | inactive | – | inactive | – | inactive | – | inactive | – | inactive | – | inactive | –
CC(=O)N[C@@H](CC(C)C)C(=O)O | – | inactive | inactive | inactive | inactive | inactive | inactive | inactive | inactive | inactive | inactive | inactive | – | inactive
Oc1ccccc1F | – | inactive | inactive | inactive | inactive | inactive | inactive | inactive | inactive | – | inactive | – | – | –
CCOc1ccccc1N | – | inactive | inactive | inactive | – | inactive | – | – | inactive | inactive | inactive | inactive | – | 15.2 µM (active)
CC1(C)C(=O)N(Cl)C(=O)N1Br | – | inactive | inactive | inactive | inactive | – | inactive | inactive | inactive | – | inactive | inactive | inactive | –
CC(C)CCCCCCc1ccc(OCCOCCO)cc1 | – | inactive | inactive | inactive | inactive | – | inactive | inactive | inactive | inactive | inactive | inactive | inactive | inactive
CCNCCO | – | inactive | inactive | inactive | inactive | inactive | inactive | inactive | inactive | – | inactive | – | – | –
